# Rows were chosen to be rich in hits. Some 19% of all compounds tested hit in one or more screens of this group.
# HT1080NT lethal: qHTS for induction of synthetic lethality in tumor cells producing 2HG: qHTS for the HT-1080-NT fibrosarcoma cell line; HT-1080-NT fibrosarcoma viability, CellTiter-Glo ATP luminescence, 48 h; Potency, µM (top dose mostly 46.1 µM), for the others: top-dose activity, negative = less viability, hits mostly cytotoxic; actives 1.6% (n = 360,000);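 also: NT is the 2HG producing partner of a matched IDH1 knockdown line; potency is read from the fitted curve at half-maximal effect; 0% = DMSO-treated cells and -100% = media-only wells without cells; nearly all actives have a fitted effect of over 55% in size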
#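 Fibrosarcoma NT cells, 750 per well in 5% FBS RPMI, were exposed to compound for 48 hours. Viability: CellTiter-Glo luminescence.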
# DT40 TDP1 no CPT: qHTS for Inhibitors of human tyrosyl-DNA phosphodiesterase 1 (TDP1): qHTS in cells in absence of CPT. DT40 Tdp1-/- hTDP1 cells, no CPT, ATP luminescence, 48 h. Potency, µM (highest dose often 46.2 µM), inactives show at the top dose activity change, negative = growth inhibition, hits mostly inhibitors. actives 15% (n = 420,000); also: potency is read from the fitted curve at half-maximal effect; nearly all actives have a fitted effect of over 55% in size
#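 DT40 Tdp1-/-;hTDP1 cells, no CPT (DMSO vehicle only), 400 cells/well; compounds pin-transferred; ≥48 hr, 37 °C; CellTiter-Glo 30 min RT dark, luminescence read.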
# HT1080 IDH1KD tx: qHTS for induction of synthetic lethality in tumor cells producing 2HG: qHTS for the HT-1080-IDH1KD cell line | HT-1080 IDH1 knockdown viability, ATP luminescence, 48 h | Potency, µM (doses to about 46.1 µM), without a hit: top-dose activity, negative = toxicity, usual class: cytotoxic | actives 2% (n = 360,000) | AID 686971, 2013;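 also: potency is read from the fitted curve at half-maximal effect; 0% = DMSO wells and -100% = cell-free medium wells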
#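 After a 2 h attachment period, IDH1KD HT-1080 cells took pin-transferred compound for 48 h at 37 °C; ATP-based luminescence after 10 min room-temperature reagent incubation reported viability.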
# IL-1B inflam inh: qHTS for Inhibitors of Inflammasome Signaling: IL-1-beta AlphaLISA Primary Screen | THP-1 LPS/ATP IL-1B secretion, AlphaLISA, 16 h; active compounds read low | activity change, % at 57.5 µM | actives 4.7% (n = 360,000); in the data active = activity change below about -50%; inconclusive = mostly about -30% to -49%
#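 Secreted IL-1B measured by AlphaLISA bead assay after 16 h compound exposure of THP-1 cells; compounds (final up to 57.5 uM) added 1 h before LPS (250 ng/mL) and ATP (1.25 mM) stimulation; lower signal means less secretion.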
# TDP1 cell CPT: qHTS for Inhibitors of human tyrosyl-DNA phosphodiesterase 1 (TDP1): qHTS in cells in presence of CPT; actives 12% (n = 420,000); AID 686979, 2013; Potency, µM (titrated, usually from 46.2 µM), without a hit: top-dose activity change, negative = growth inhibition, most hits filed as inhibitors; chicken DT40 Tdp1-/-;hTDP1 cells + 20 nM CPT, ATP luminescence, 48 h; also: potency is read from the fitted curve at half-maximal effect; nearly all actives have a fitted effect of over 55% in size
#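 Cell growth measured by CellTiter-Glo luminescence after a minimum 48 h, 37 C compound exposure with 20 nM CPT in Tdp1-knockout DT40 cells stably expressing hTDP1, seeded 400/well; qHTS titration format.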
# Starred values were filed as active, the others as inactive; ? = inconclusive; . = no result given; [ ] = dose if it differs, or a comment. Unless noted, calls follow the shape of the dose curve; as a rule, active = well fitted curve in the direction sought with a large enough effect; inconclusive = small, poorly fitted or top-dose-only effect, or another doubt; inactive = no such curve, though single readings can be large; an effect the other way counts as inactive or inconclusive. Unless noted, % is scaled to controls: 0 for no effect and ±100 for the full control effect.
SMILES,HT1080NT lethal,DT40 TDP1 no CPT,HT1080 IDH1KD tx,IL-1B inflam inh,TDP1 cell CPT
CCOc1ccc(NCc2cccn2-c2nnc(N3CCC(C(=O)NCC(C)c4ccccc4)CC3)s2)cc1 (stereo not drawn),.,8.2µM*,.,.,23.1µM*
O=[N+]([O-])c1cc(C(F)(F)F)c(Cl)c([N+](=O)[O-])c1Nc1ncc(C(F)(F)F)cc1Cl,.,0.0251µM*,.,.,0.1µM*
Fc1ccc(C2=CCN(C(c3cccs3)c3nnnn3CCc3ccccc3)CC2)cc1 (stereo not drawn),1.0%,?,-0.5%,-60.6*,?
Cc1cccc(CN2C(=O)CN=C(c3ccccc3)c3cc(Cl)ccc32)c1,.,16.4µM*,.,.,?
CC(C)OCCCNC(=O)c1c(N)n(Cc2cccs2)c2nc3ccccc3nc12,18.4µM*,18.4µM*,?,-63.0*,?
C=CCN1CC[C@]23c4c5ccc(O)c4O[C@@H]2C(=O)CC[C@]3(O)[C@H]1C5,.,-11.4%,.,.,-2.9%
Cc1cccc(C(C)c2cnc[nH]2)c1C (stereo not drawn),.,?,.,.,26.6µM*
O=S(=O)(NC1CN2CCC1CC2)c1ccc(Cl)cc1 (stereo not drawn),4.8%,2.7%,3.4%,-2.3,7.3%
COC(=O)C1=C(c2cccc(OCc3ccccc3)c2)C[C@@H]2CC[C@H]1N2C(=O)NCc1ccccc1,-18.6%,?,-6.6%,-17.2,?
c1ccc(CN2CCC3(CCc4ccccc43)CC2)cc1,.,?,.,.,23.7µM*
COc1ccc2[nH]c3c(c2c1)CCN1C(=O)C(CC(=O)NCc2cccc(C(F)(F)F)c2)C[C@H](C(=O)N2CCCCC2)[C@@]31C (stereo partly drawn),-4.3%,8.2µM*,-16.0%,-53.1*,10.3µM*
CS(=O)(=O)c1ccc(C2=C(CNC(=O)c3ccncc3)[C@H]3CC[C@@H](C2)N3CCOc2ccccc2)cc1,1.9%,0.6%,3.6%,20.2,7.1%
CC1=C2CCC3C4CCC(=O)[C@@]4(C)CCC3[C@]2(C)CCC1=O (stereo partly drawn),.,-20.1%,.,.,-14.7%
O=C1C2(c3ccccc3)CN3CN(C2)CC1(c1ccccc1)C3,-3.4%,1.1%,8.4%,6.3,-5.4%
CCOC(=O)C1=C(C)OC(N)=C(C#N)C12C(=O)N(C)c1ccccc12 (stereo not drawn),4.5%,-7.9%,-0.3%,17.3,6.0%
COC(=O)C1=C(c2ccc(OC)c(OC)c2)C[C@@H]2CC[C@H]1N2C(=O)N1CCCCC1,12.5%,9.2µM*,5.9%,19.7,8.2µM*
O=C(COc1ccc(Cl)cc1)N(c1ccc(Cl)cc1)C1CN2CCC1CC2 (stereo not drawn),16.4µM*,16.4µM*,14.6µM*,-95.5*,?
CCOc1ccc(-c2nc3cc(NC(=O)COc4cccc(C)c4)ccc3o2)cc1,.,16.4µM*,.,.,3.66µM*
c1ccc(CN2CCC3(CCNCC3)CC2)cc1,.,3.26µM*,.,.,4.61µM*
O=c1[nH]c2ccccc2n1C1CCN(C(CCc2ccccc2)c2nnnn2C2CCCCC2)CC1 (stereo not drawn),9.0%,13µM*,15.9%,-60.8*,20.6µM*
Cn1cc[n+](C)c1P(=S)(c1ccccc1)c1ccccc1,-0.8%,20.6µM*,4.3%,2.1,10.3µM*
CC1(C)OC(c2ccccc2)=C/C(=C/C=C2C(=O)NC(=O)NC2=O)O1,-2.0%,?,-1.1%,-4.9,-22.7%
CN1C(=O)/C(=C\c2ccc(N3CCCCC3)o2)C(=O)NC1=S,9.2%,?,11.6%,?,-20.9%
COc1ccc(C2NCc3ccc4c(c3-n3cccc32)OCO4)cc1O (stereo not drawn),?,4.61µM*,1.84µM*,-9.9,4.11µM*
C[N+]1(C)CCC(OC(=O)C(c2ccccc2)c2ccccc2)CC1,3.6%,-3.9%,5.3%,-15.0,5.5%
Cc1cc(C(=O)NP(=O)(N2CCOCC2)N2CCOCC2)c(C)n1C1CC1,-1.7%,-3.0%,3.4%,13.4,0.7%
CC1CC2(C)C(=CC1=O)CCC1C3CCC(C)(O)C3(C)CC3OC312 (stereo not drawn),10.3%,?,-13.7%,-2.4,?

# Screens from PubChem BioAssay.
